Bioassay records: PubChem, National Center for Advancing Translational Sciences (NCATS)
S2 tox = Viability Counterscreen for Primary qHTS for Inhibitors of ATXN expression; S2 cells (HEK-293 line with an ATXN2-luciferase reporter) viability, CellTiter-Fluor protease fluorescence, 24 h; Potency, µM (highest dose often 56.7 µM), actives largely listed as cytotoxic; actives 0.49% (n = 400,000); AID 651635, 2014; note: potency is the fitted concentration of half-maximal effect; nearly all actives have a fitted effect of over 40% in size
ATXN2 expr inh = Primary qHTS for Inhibitors of ATXN expression; HEK-293 ATXN2-luciferase reporter, luminescence, 24 h; actives 0.72% (n = 360,000); Potency, µM (titrated, usually from 57 µM), for inactives: at the top dose activity change, negative = inhibition, usual class: inhibitors; note: potency is the fitted concentration of half-maximal effect; % is set by controls: 0 for no effect and ±100 for the full control effect; nearly all actives have a fitted effect of over 55% in size
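qHTS (up to 57 uM final) was run with 24 h compound exposure of reporter cells at 37 °C. Each well was multiplexed: SteadyGlo luminescence measured ATXN2-luciferase expression after a fluorogenic Gly-Phe-AFC viability readout (25 uM final).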
HepG2 viability = qHTS for Inhibitors of TGF-b: Cytotox Counterscreen; HepG2 CAGA-GFP viability, ATP luminescence, 18 h; Potency, µM (titrated, usually from 46.1 µM), inactives show at the top dose activity change, negative = cytotoxicity, usual class: cytotoxic; actives 0.76% (n = 410,000); note: potency is the fitted concentration of half-maximal effect
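CellTiter-Glo luminescence gave cytotoxicity after 18 hours at 37 degrees C. The cells were HepG2 CAGA-GFP in 1% FBS DMEM, stimulated with 500 pg/mL TGF-beta after compound addition. %Activity was normalised to no-cell wells (complete cell-killing) and DMSO (no toxicity), and curves were fitted and classified.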
TGFb inhibitor = qHTS for Inhibitors of TGF-b. Potency, µM (titrated, usually from 46.1 µM), inactives show at the top dose activity, negative = inhibition, most hits filed as inhibitors. actives 1.2% (n = 410,000). HepG2 CAGA-GFP TGF-b/SMAD3 reporter, GFP fluorescence, 18 h; TGF-beta stimulated, 500 pg/mL final; note: potency is the fitted concentration of half-maximal effect; % is set by controls: 0 for no effect and ±100 for the full control effect; nearly all actives have a fitted effect of over 65% in size
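First, reporter cells (HEPG2 CAGA-GFP) rested 2 h at 37 degrees C. Next, compounds were pinned in and TGF-beta added to 500 pg/mL final. After 18 h, GFP was imaged per cell and summed per well.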
IL-1B inflam inh = qHTS for Inhibitors of Inflammasome Signaling: IL-1-beta AlphaLISA Primary Screen; THP-1 LPS/ATP IL-1B secretion, AlphaLISA, 16 h; stronger effect = lower value; actives 4.7% (n = 360,000); AID 743279, 2014; activity change, % at 57.5 µM; in the data active = activity change below about -50%; inconclusive = mostly about -30% to -49%; note: % is set by controls: 0 for no effect and ±100 for the full control effect
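THP-1 cells pretreated 1 hr with compounds (up to 57.5 uM final), then stimulated with LPS (250 ng/mL final) plus ATP (1.25 mM final); secreted IL-1B measured by AlphaLISA after 16 hr, decreased signal indicating inhibition.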
Numbers without * were called inactive; i = inactive; ? = inconclusive; · = not tested or not shown. Sampled rows, rich in hits. Any-hit rate of the full collection: about 5.7%. Unless noted, calls come from the whole dose curve; as a rule, active = well fitted curve in the direction sought with a large enough effect; inconclusive = small, poorly fitted or top-dose-only effect, or another doubt; inactive = no such curve, though single readings can be large; an effect the other way counts as inactive or inconclusive.

SMILES	S2 tox	ATXN2 expr inh	HepG2 viability	TGFb inhibitor	IL-1B inflam inh
O=C(Nc1ccccc1Oc1ccccc1)c1cnccn1	i	4%	-2%	-4%	20
COc1ccccc1Nc1cc(C(=O)NCCCN2CCOCC2)c2ccccc2n1	i	9%	-5%	-11%	-5
Cc1ccc(CNC(=O)c2nc(-c3ccc(Cl)cc3)n3c2CCCCC3)cc1	?	?	-25%	?	·
O=C(Cn1c(=O)oc2cccnc21)Nc1ccccc1Oc1ccc(Cl)cc1Cl	i	7%	-3%	2%	-71*
O=C(Nc1ccc(S(=O)(=O)N2CCOCC2)cc1)c1cc(-c2cc(Cl)ccc2O)n[nH]1	?	·	-127%	?	?
COc1ccc(-c2nnc(NC(=O)c3ccc(F)cc3)o2)cc1	20µM*	-15%	-19%	?	45
COCc1[nH]nc2c1C(c1sccc1C)C(C#N)=C(N)O2 (centres undefined)	i	-17%	-12%	-7%	-81*
C#CCOc1nc(Nc2cccc([N+](=O)[O-])c2)nc(OCC#C)n1	i	-17%	2%	14%	-66*
CCOC(=O)c1ccc(NC(=O)C2C3CCCCC32)cc1 (centres undefined)	i	77%	-3%	11%	-64*
CS(=O)(=O)N1CCN(c2ccc(NC(=O)c3ccc(-c4ccc(Cl)cc4)o3)cc2)CC1	i	-23%	-17%	-6%	16
Cc1ccc(S(=O)(=O)c2c(C)nn(C(C)(C)C)c2OC(=O)c2ccco2)cc1	i	-24%	-50%	?	34
O=C(COc1ccccc1F)Nc1ccc2nc(SCC(=O)N3CCCC3)sc2c1	·	·	-30%	0%	·
CCOC(=O)c1c(NC(=O)CC2SC(N)=NC2=O)sc2c1CCC(C)C2 (centres undefined)	?	-3%	-22%	-2%	-52*
O=C(NCc1nc2ccccc2[nH]1)c1ccccc1F	i	35%	-22%	0%	1
CCCCn1c(N)c(N(CCOC)C(=O)COC(=O)COc2cc(C)c(Cl)cc2C(C)C)c(=O)[nH]c1=O	i	6%	-62%	?	-98*
CC(C)C[C@H](N)c1nnc(S(=O)(=O)Cc2cccc(F)c2)o1	·	?	-90%	18µM*	?
CCOc1cccc2sc(N(CCCN(C)C)C(=O)c3ccc(S(=O)(=O)N(CC)Cc4ccccc4)cc3)nc12	?	?	-105%	?	-90*
CCC(=O)O[C@@]1(C(=O)CCl)[C@@H](C)C[C@@H]2[C@H]3CCC4=CC(=O)C=C[C@@]4(C)[C@]3(F)[C@@H](O)C[C@@]21C	i	·	·	·	·
c1ccc(-c2cn(-c3ccccc3)c3[n+]2CCCS3)cc1	i	-5%	6%	-3%	-1
O=C(Nc1ccccc1C(F)(F)F)c1ccc(F)c(S(=O)(=O)N2CCc3ccccc3C2)c1	·	·	-36%	1%	·
C=CCn1cc(CN2CCC(C(=O)Nc3ccc(Oc4cccnc4)cc3)CC2)c(C)n1	i	-4%	1%	-17%	11
COc1ccc(CC2(CO)CCN(Cc3cnn(-c4ccccc4)c3)CC2)cc1	i	-17%	-24%	0%	-95*
O=C(C[N+]1(CC(O)c2ccccc2)CCOCC1)c1ccccc1 (centres undefined)	·	·	-41%	-26%	·
CCCCCc1c(-c2ccc(Cl)cc2)ncn1CCc1ccccc1OC	·	0%	·	·	-63*
Cc1ccc2sc(N(CCCN(C)C)C(=O)c3ccc(S(=O)(=O)N(C)C)cc3)nc2c1C	i	-36%	-56%	-17%	-15
SMILES	S2 tox	ATXN2 expr inh	HepG2 viability	TGFb inhibitor	IL-1B inflam inh
CC(=O)c1ccc(-c2ccc(C(=O)NC3CC(C)(C)NC(C)(C)C3)o2)cc1	i	4%	-28%	27%	-56*
COc1ccc(C(=O)Sc2ccc(Cl)cc2)cc1OC	i	-10%	-20%	31%	-84*
CN(C)CCNc1nc(Oc2ccccc2)c2sccc2n1	?	5%	7%	5%	-11
C[C@H](NCc1ccc2c(c1)nc(NC(=O)c1ccc(-c3cn[nH]c3)s1)n2CCc1ccccc1)C(C)(C)C	·	1.9µM*	·	·	·
COc1cc(/C=N/NC(=O)c2cccnc2)ccc1OS(=O)(=O)c1cc(C)ccc1C	?	?	-38%	-19%	-76*
Cc1ccc(C)c(CN2CCC(CNC(=O)Nc3cccc(Cl)c3C)CC2)c1	i	-35%	-200%	-1%	-65*
Cc1ccc(C(=O)Cc2nc3ccccc3[nH]2)cc1	i	4%	-17%	-5%	-101*
NC(=O)c1ccc(Nc2nc(C(N)c3ccccc3Cl)cs2)cc1 (centres undefined)	i	4%	-1%	9%	-17
COc1cccc(C2C(C(=O)Nc3ccccc3)=C(C)Nc3nnnn32)c1OC (centres undefined)	·	·	-2%	-19%	·
CCOc1cc(-c2c(C#N)c(N)nc3c2CCc2ccccc2-3)ccc1O	?	43%	13µM*	?	-17
CC(=O)c1ccc(NCC(=O)N2CCN(S(=O)(=O)c3ccccc3)CC2)cc1	?	·	-10%	-22%	-1
CN(C)c1nc(C(=O)NN)nc(N(C)C)n1	i	2%	7%	-2%	-8
CN1CCC(N(C)S(=O)(=O)c2ccc(NC(=O)COc3ccc(Br)cc3Cl)cc2)CC1	i	?	-83%	?	-63*
c1ccc2c(C3=NNC(=NC4CC4)SC3)c[nH]c2c1	i	18µM*	8%	3%	-96*
CCc1cnc2c(c1SCC(=O)c1ccc(OC)cc1)c(=O)n(C)c(=O)n2C	?	2%	-20%	?	·
O=C(Nc1ccccc1)C1Cc2c(-c3ccc(Cl)cc3)ccnc2O1 (centres undefined)	i	-20%	0%	-14%	-51*
COc1cc(OC)cc(C(=O)O/N=C(\N)c2ccccn2)c1	i	·	-4%	3%	-11
Cc1ccccc1N1CCN(C(=O)c2ccc(Oc3ccc(C(F)(F)F)cn3)cc2)CC1	i	-33%	-17%	-7%	-73*
